This note sets out measurements from PubChem BioAssay (Tox21).

Unmarked numbers belong to inactive results. Records with an inconclusive call do not appear. Active and inactive are the calls of the source. Unless noted, calls follow the shape of the dose curve; as a rule, active = well fitted curve in the direction sought with a large enough effect in the repeat runs; inconclusive = weak or mixed curves; inactive = no such curve, though single readings can be large; an effect the other way counts as inactive or inconclusive.

Assay [1] in a line: qHTS assay to test for compound auto fluorescence at 460 nm (blue) in HEK293 cell free culture (AID 720681). Put shortly:
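Blue fluorescence (Ex 405/Em 460 nm, triamterene-equivalent) was read immediately after pin transfer of compound or DMSO into medium (DMEM, 10% FBS) without cells.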

Assay [2] is described as follows: qHTS assay to test for compound auto fluorescence at 535 nm (green) in HEK293 cell free culture (AID 720682). In short, it runs like this:
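Fluorescein serves as the green reference fluorophore; each compound's intrinsic emission at 535 nm (excitation 485 nm) is reported as an equivalent amount of that dye, measured in serum-containing DMEM without cells.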

Assay [3] in a line: qHTS assay to test for compound auto fluorescence at 590 nm (red) in HEK293 cell free culture (AID 720683). Put shortly: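 Red-channel autofluorescence of compounds in culture medium (DMEM, 10% FBS), no cells, measured at 540/590 nm. Rose Bengal sodium is the reference fluorophore for equivalence.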
The nature of assay [4]: qHTS assay to test for compound auto fluorescence at 590 nm (red) in HepG2 cell free culture (AID 720684). In short, it runs like this:
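Plate contents were MEM with 10% FBS plus test compound or DMSO, no cells. Fluorescence was recorded with 540 nm excitation and 590 nm emission.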

The nature of assay [5]: qHTS assay to test for compound auto fluorescence at 460 nm (blue) in HepG2 cell free culture (AID 720685). In short, it runs like this: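 Compound (23 nL) or DMSO pinned into cell-free MEM with 10% FBS; blue fluorescence read at 405/460 nm excitation/emission, expressed as auto-fluorescence equivalency to triamterene.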
A short description of assay [6]: qHTS assay to test for compound auto fluorescence at 535 nm (green) in HepG2 cell free culture (AID 720686).
Assay [7] is described as follows: qHTS assay to test for compound auto fluorescence at 460 nm (blue) in HepG2 cells (AID 720687). Put shortly: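 Blue-channel autofluorescence (Ex/Em 405/460 nm, triamterene-equivalent) was measured after 1 hr compound exposure at 37 C, 5% CO2. Cells were HepG2, plated overnight at 37 C in MEM plus 10% FBS.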
Assay [8] is described as follows: qHTS assay to identify small molecule antagonists of the glucocorticoid receptor (GR) signaling pathway - cell viability counter screen (AID 720693). Also: nearly all actives have a fitted effect of over 55% in size.
A short description of assay [9]: qHTS assay for identifying genotoxic compounds that show differential cytotoxicity against isogenic chicken DT40 cell lines with known DNA damage response pathways - wild type cell line (AID 743012). Also: nearly all actives have a fitted effect of over 60% in size. Also: potency is read from the fitted curve at half-maximal effect. In short, it runs like this:
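Using parental DT40 (300 cells/well), compounds delivered in DMSO incubate 40 h at 37 C/5% CO2. CellTiter-Glo reagent then stands 30 min at room temperature, and luminescence gives cell viability.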

Assay [10] in a line: qHTS assay for identifying genotoxic compounds that show differential cytotoxicity against isogenic chicken DT40 cell lines with known DNA damage response pathways - Rev3 mutant cell line (AID 743014). Also: nearly all actives have a fitted effect of over 55% in size. Also: potency is read from the fitted curve at half-maximal effect.
Assay [11] can be described thus: qHTS assay for identifying genotoxic compounds that show differential cytotoxicity against isogenic chicken DT40 cell lines with known DNA damage response pathways - Rad54/Ku70 mutant cell line (AID 743015). Also: nearly all actives have a fitted effect of over 60% in size. Also: potency is read from the fitted curve at half-maximal effect.
The nature of assay [12]: qHTS assay to identify small molecule antagonists of the androgen receptor (AR) signaling pathway - cell viability counter screen (AID 743033; also: nearly all actives have a fitted effect of over 45% in size).
Assay [13] in a line: qHTS assay to identify small molecule antagonists of the androgen receptor (AR) signaling pathway using the MDA cell line - cell viability counter screen (AID 743041; also: nearly all actives have a fitted effect of over 45% in size). Put shortly: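 R1881-driven MDA-kb2 AR-luc cells, 3,000/well, were dosed with library compounds for 16 h; cell health came from CellTiter-Fluor fluorescence in the reporter wells.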
The nature of assay [14]: qHTS assay to identify small molecule antagonists of the thyroid receptor (TR) signaling pathway - cell viability counter screen (AID 743064). Also: nearly all actives have a fitted effect of over 50% in size. Also: potency is read from the fitted curve at half-maximal effect. Put shortly: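 Fluorescence from CellTiter-Fluor, added after 23.5 h exposure at 37 °C, reported viability of GH3.TRE-Luc cells co-treated with compound and 1 nM T3. Measured in the same wells as the luciferase TR readout.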
Assay [15] deals with Glucocorticoid receptor (Homo sapiens) (UniProt P04150). Kind of assay: qHTS assay to identify small molecule agonists of the glucocorticoid receptor (GR) signaling pathway (AID 720691; active = well fitted activation curve with a large enough effect in the signal ratio in the repeat runs, not every such curve was filed as active; the % refers to the signal ratio). Put shortly:
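Reporter read-out: fluorescence intensity following 2 h room-temperature LiveBLAzer B/G FRET substrate loading. Prior step: GR-bla HeLa cells held 4 h, then treated 18 h at 37 C.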

Assay [16] deals with Androgen receptor (Homo sapiens) (UniProt P10275). Kind of assay: qHTS assay to identify small molecule agonists of the androgen receptor (AR) signaling pathway using the MDA cell line (AID 743040; also: nearly all actives have a fitted effect of over 20% in size). Put shortly:
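After a 5 h incubation at 37C and 0% CO2, MDA-kb2 reporter cells were dosed with compounds in DMSO and kept 16 h under the same conditions. Luciferase activity was then read as luminescence with ONE-Glo.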

Assay [17] shares this target. Put plainly: qHTS assay to identify small molecule agonists of the androgen receptor (AR) signaling pathway (AID 743036; active = well fitted activation curve with a large enough effect in the signal ratio in the repeat runs, with a control signal flat, not every such curve was filed as active; the % refers to the signal ratio). In short, it runs like this: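 Fluorescence from a beta-lactamase FRET substrate served as read-out in AR-UAS-bla GripTite HEK293 cells. Cells were treated with DMSO-dissolved compounds for 16 h at 37C, then with LiveBLAzer B/G substrate for 2 h at room temperature.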

The target is the same in assay [18]. Kind of assay: qHTS assay to identify small molecule antagonists of the androgen receptor (AR) signaling pathway using the MDA cell line (AID 743042; also: nearly all actives have a fitted effect of over 55% in size). Put shortly:
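Antagonist mode: compounds plus R1881 agonist added to MDA-kb2 AR-luc cells, incubated 16 h at 37C. Luciferase reporter luminescence quantified, with multiplexed CellTiter-Fluor readout for cell viability.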

Assay [19] concerns the target Glucocorticoid receptor (Homo sapiens) (UniProt P04150). Kind of assay: qHTS assay to identify small molecule antagonists of the glucocorticoid receptor (GR) signaling pathway (AID 720692; active = well fitted inhibition curve with a large enough effect in the signal ratio in the repeat runs, not every such curve was filed as active; the % refers to the signal ratio). In short, it runs like this:
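Dexamethasone (5 nM final) stimulated a stably integrated GRE-beta-lactamase reporter in HeLa cells during 18 h co-incubation with compounds; signal was quantified as fluorescence intensity of B/G FRET substrate after 2 h.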

Chain of Glucocorticoid receptor (Homo sapiens) (P04150 whole entry, looked up): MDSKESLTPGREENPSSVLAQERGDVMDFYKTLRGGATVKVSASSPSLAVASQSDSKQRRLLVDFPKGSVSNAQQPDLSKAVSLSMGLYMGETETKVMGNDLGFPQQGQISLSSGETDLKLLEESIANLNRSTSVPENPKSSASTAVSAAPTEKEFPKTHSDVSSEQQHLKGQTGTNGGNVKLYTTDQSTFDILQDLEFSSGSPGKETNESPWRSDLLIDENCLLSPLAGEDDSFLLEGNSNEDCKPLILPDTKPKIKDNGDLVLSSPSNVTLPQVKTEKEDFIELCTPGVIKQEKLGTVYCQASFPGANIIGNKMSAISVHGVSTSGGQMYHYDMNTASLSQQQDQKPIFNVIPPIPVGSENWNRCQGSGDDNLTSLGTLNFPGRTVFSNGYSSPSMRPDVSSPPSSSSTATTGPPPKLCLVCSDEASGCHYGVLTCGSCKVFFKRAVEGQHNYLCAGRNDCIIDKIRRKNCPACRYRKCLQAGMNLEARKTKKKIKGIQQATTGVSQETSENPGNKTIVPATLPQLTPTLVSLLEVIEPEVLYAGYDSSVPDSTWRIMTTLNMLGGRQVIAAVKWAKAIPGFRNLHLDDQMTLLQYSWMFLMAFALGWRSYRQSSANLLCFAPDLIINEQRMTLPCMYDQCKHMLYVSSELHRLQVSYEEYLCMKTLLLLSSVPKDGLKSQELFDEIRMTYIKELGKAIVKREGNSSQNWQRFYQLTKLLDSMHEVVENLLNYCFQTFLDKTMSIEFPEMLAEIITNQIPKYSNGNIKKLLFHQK
Chain of Androgen receptor (Homo sapiens) (P10275 whole entry, looked up): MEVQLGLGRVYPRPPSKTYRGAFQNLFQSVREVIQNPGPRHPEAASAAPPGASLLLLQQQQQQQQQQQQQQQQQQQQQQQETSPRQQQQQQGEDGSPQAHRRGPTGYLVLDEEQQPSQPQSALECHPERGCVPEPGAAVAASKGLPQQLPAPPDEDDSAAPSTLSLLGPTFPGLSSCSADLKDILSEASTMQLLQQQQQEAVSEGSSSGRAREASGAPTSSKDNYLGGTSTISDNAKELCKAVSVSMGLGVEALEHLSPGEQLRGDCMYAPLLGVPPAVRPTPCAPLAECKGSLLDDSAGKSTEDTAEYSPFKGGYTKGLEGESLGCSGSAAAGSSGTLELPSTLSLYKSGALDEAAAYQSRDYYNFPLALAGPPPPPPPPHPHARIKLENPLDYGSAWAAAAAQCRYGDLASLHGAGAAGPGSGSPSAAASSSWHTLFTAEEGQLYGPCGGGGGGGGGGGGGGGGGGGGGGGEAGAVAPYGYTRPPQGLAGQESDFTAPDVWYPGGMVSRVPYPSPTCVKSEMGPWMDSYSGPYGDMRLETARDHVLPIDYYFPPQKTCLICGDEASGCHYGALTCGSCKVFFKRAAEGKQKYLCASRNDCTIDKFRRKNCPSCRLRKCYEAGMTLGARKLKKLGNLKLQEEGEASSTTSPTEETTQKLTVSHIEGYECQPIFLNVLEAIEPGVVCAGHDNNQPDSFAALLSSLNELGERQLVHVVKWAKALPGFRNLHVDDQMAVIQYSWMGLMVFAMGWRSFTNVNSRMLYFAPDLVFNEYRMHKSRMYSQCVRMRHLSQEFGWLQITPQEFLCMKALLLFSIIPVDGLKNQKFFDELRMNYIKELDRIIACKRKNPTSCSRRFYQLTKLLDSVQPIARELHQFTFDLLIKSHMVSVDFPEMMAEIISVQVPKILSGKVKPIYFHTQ

Take `Nc1ccc(-c2ccc(F)cc2)cc1`: the Potency entry in assay [1], in [8], in [12], in assay [13] and in [14] was “inactive” each time. Besides, the outcome in assay [2], in assay [3], in assay [4], in assay [5], in assay [6] and in assay [7] was inactive. For the same compound, the Potency in assay [9] is 68.6 µM (active); in assay [10], 48.6 µM (active); in assay [11], 68.6 µM (active).
Consider `NCCOCCOCCN`, for which the Potency result in [1], in [15] and in [14] was “inactive” in each case. In addition, the compound was called inactive in [2], in assay [3], in assay [4], in [5], in [6] and in assay [7]. In addition, in [16], the result was inactive. The Potency in assay [9], in [10] and in assay [11] was 24.3 µM (active) in each case.
With `CCCCCCCCCCCCCCCCN`, the Potency entry in [1], in assay [8], in assay [9], in [10], in [11] and in [13] was “inactive” in each case. For the same compound, the compound was classed as inactive in [2], in assay [3], in assay [4], in assay [5], in [6] and in assay [7].
Turning to `O=C(c1ccc(Cl)cc1)c1ccc(Cl)cc1`, the compound was called inactive in [2], in assay [3], in assay [4], in assay [5], in [6] and in assay [7]. The outcome in assay [17] and in assay [16] was inactive. In addition, the Potency result in assay [8], in assay [10], in assay [11], in assay [12], in assay [13] and in [18] was “inactive” in each case. Further, the Potency result in [14] was “inactive”.
Take `CC1=C(C)C(=O)C(CCCCC#CCCCC#CCO)=C(C)C1=O`: the compound was classed as inactive in [2], in assay [3], in assay [4], in [5], in assay [6] and in assay [7]. In addition, the Potency entry in assay [15], in assay [19], in assay [8], in assay [12] and in assay [13] was “inactive” in each case. The figures for the Potency in assay [9], in assay [10] and in assay [11] were 8.41 µM (active), 10.6 µM (active) and 11.9 µM (active), respectively.
As for `Nc1ccc(C(=O)Oc2ccccc2)c(O)c1`, the Potency entry in assay [1], in [15], in assay [19], in [8], in assay [10] and in assay [12] was “inactive” in each case. Also, the Potency entry in assay [13] and in assay [14] was “inactive” throughout. Further, the result in assay [2], in [3], in [4], in [5], in assay [6] and in assay [7] was inactive. Further, the Potency in assay [9] and in assay [11] was 29.8 µM (active) in each case.
Take `CCc1cnc(C(=O)O)c(C(=O)O)c1`: the Potency result in assay [1], in [8], in assay [9], in assay [11], in [12] and in [13] was “inactive” in each case. In addition, the Potency entry in [14] is “inactive”. The outcome in assay [2], in assay [3], in assay [5], in [6] and in assay [7] was inactive.
Regarding `CC(=O)c1ccc(Cl)c(Cl)c1Cl`, the Potency entry in assay [1], in assay [8], in [9], in assay [10], in [11] and in assay [12] was “inactive” throughout. Also, the Potency result in assay [13] and in [14] was “inactive” each time. Besides, the compound was called inactive in assay [2], in [3], in assay [4], in assay [5], in [6] and in [7].
`O=C(O)c1c2ccccc2cc2ccccc12`: the Potency result in assay [1], in assay [8], in assay [9], in [10], in assay [11] and in [12] was “inactive” each time. Besides, in assay [13], the Potency entry was “inactive”. The compound was classed as inactive in assay [2], in assay [3], in assay [4], in assay [5], in assay [6] and in assay [7].
Take `CCOc1cc(OCC)c(C(C)=O)cc1OCC`: the Potency entry in [1], in [15], in assay [8], in assay [12], in assay [13] and in [18] was “inactive” throughout. In addition, the outcome in [2], in assay [3], in assay [4], in assay [5], in assay [6] and in [7] was inactive. Further, the outcome in assay [17] and in assay [16] was inactive. Further, the results for the Potency in assay [10] and in [14] were 60 µM (active) and 19 µM (active), respectively.
As for `O=C(O)CCc1nc2ccccc2[nH]1`, the Potency result in [1], in assay [8], in [9], in assay [10], in assay [11] and in [12] was “inactive” each time. The Potency entry in assay [13] and in assay [14] was “inactive” throughout. For the same compound, the call in assay [2], in assay [3], in assay [4], in assay [5], in [6] and in assay [7] was inactive.
Regarding `S=c1[nH][nH]c(=S)s1`, the Potency result in assay [1], in [15], in [19], in assay [8], in assay [10] and in [13] was “inactive” each time. In assay [14], the Potency entry was “inactive”. Further, the call in assay [2], in assay [3], in assay [4], in assay [5], in assay [6] and in assay [7] was inactive.
Turning to `O=C(O)COCC(=O)O`, the Potency entry in assay [1], in assay [15], in assay [19], in assay [8], in assay [9] and in assay [10] was “inactive” each time. The Potency entry in assay [11], in assay [12], in assay [13] and in assay [14] was “inactive” in each case. Besides, the outcome in [2], in [3], in assay [4], in assay [5], in assay [6] and in assay [7] was inactive.
In the case of `O=[N+]([O-])c1ccccc1CCO`, the call in [2], in assay [3], in assay [5], in assay [6] and in assay [7] was inactive. The Potency entry in assay [8], in [9], in assay [10], in [11], in assay [12] and in assay [13] was “inactive” each time. Moreover, in [14], the Potency result is “inactive”.
Consider `Cc1ccc(S(=O)(=O)NC(=O)NC2CCCC2)cc1`, for which the Potency result in assay [1], in assay [15], in assay [19], in [8], in assay [9] and in assay [10] was “inactive” each time. The Potency entry in assay [11], in [13] and in assay [14] was “inactive” throughout. Besides, the outcome in assay [2], in assay [3], in assay [4], in assay [5], in assay [6] and in assay [7] was inactive.
With `CCCC(=O)OCCC(C)C`, the Potency result in assay [1], in assay [19], in [8], in assay [9], in assay [10] and in assay [11] was “inactive” in each case. Further, the Potency result in assay [12], in [13], in assay [18] and in assay [14] was “inactive” throughout. Besides, the result in [2], in [3], in [4], in [5], in assay [6] and in [7] was inactive. In addition, the call in assay [17] and in assay [16] was inactive.
